PTAP TSG101 blk – blocks PTAP/TSG101 interaction to inhibit HIV-1 budding. Q99816. Fluorescence polarization, FITC-PTAP peptide / Tsg101 binding. Potency, µM (titrated, usually from 115 µM), hits mostly inhibitors. 340,000 tested, under 10 active. AID 493005; active = well fitted inhibition curve with a large enough effect in the main read-out, with a control signal flat, not every such curve was filed as active; inconclusive = small, poorly fitted or top-dose-only effect, or effect the other way, or a change in a side signal; inactive = no such curve, though single readings can be large or run the other way
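FP read-out: FITC-PTAP peptide, 50 nM final, binding Tsg101 binding domain, 10 uM final; 20 min, r.t.; 10 mM HEPES pH 7.5, 0.15 M NaCl, 0.01% Tween 20, 3 mM EDTA, 0.1 mM TCEP.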
TRPML1 blocker – human mucolipin-1 channel inhibition; Q9GZU1; TRPML1-inducible cells, Ca2+ dye fluorescence, FDSS; active compounds read low; inhibition of EC80 agonist-evoked calcium signal; activity change, negative = inhibition, % (concentration not given with the values); actives 0.02% (n = 390,000); AID 624415; in the data active = activity change below about -50%; inconclusive = between about -30% and that limit;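 also: stimulus is agonist 54-4 at its EC80 concentration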
Target sequence (Q9GZU1 whole entry, looked up): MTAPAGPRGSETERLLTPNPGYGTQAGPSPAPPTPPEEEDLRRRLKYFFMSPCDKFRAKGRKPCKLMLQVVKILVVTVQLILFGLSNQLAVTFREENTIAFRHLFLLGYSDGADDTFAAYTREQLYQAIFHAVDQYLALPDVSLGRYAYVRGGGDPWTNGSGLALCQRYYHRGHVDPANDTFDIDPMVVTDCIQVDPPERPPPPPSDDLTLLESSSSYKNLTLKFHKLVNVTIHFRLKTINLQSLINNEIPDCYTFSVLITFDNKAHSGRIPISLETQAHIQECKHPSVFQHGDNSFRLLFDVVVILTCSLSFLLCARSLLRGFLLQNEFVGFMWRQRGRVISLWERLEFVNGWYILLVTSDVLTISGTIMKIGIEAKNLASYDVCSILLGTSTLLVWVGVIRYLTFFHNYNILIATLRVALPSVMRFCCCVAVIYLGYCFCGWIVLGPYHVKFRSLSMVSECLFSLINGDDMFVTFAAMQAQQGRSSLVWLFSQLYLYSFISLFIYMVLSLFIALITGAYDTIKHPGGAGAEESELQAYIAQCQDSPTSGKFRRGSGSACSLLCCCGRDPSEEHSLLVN
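TRPML1-DL cells, Tet-induced overnight (~16 h, 37 °C) at 1,500 cells/well, were loaded with Ca8 no-wash dye plus quencher for 45-90 min at room temperature. Compounds were pinned during FDSS kinetic reading; agonist 54-4 at EC80 (4 uM final) then added.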
TRHR enhancer-1 – TRH receptor (human) allosteric enhancement. TRHR cells, fluo-8 calcium fluorescence, EC20 TRH enhancement. AID 493056. actives 0.66% (n = 360,000). enhancement, % at 2 µM. P34981; in the data active = enhancement above about 30%
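Enhancer read-out: after compound pinning and an initial kinetic agonist-mode read, an EC20 of TRH (10 nM final) was injected and fluo-8 calcium signal (Ex 480/Em 530) followed at 1 s/cycle for 100 cycles in TRHR-expressing cells.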
TRPML1 ag – activates the human TRPML1 channel | Q9GZU1 | TRPML1-expressing cells, Ca2+ dye fluorescence, FDSS | activation, % (concentration not given with the values) | actives 0.12% (n = 410,000) | AID 624414; in the data active = activation above about 50%; inconclusive = mostly about 30% to 49%
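Agonist activity was taken from a 110 s kinetic Ca2+ dye read on the FDSS after pinning compounds onto TRPML1-DL cells. The cells were seeded at 1,500/well with Tet inducer, incubated about 16 h, then dye-loaded at room temperature.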
TRHR agonist-1 – agonists of human TRH receptor; activation, % at 2 µM; TRHR cells, calcium flux fluo-8, FDSS agonist mode; actives 0.18% (n = 360,000); AID 493084; in the data active = activation above about 30%
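Agonist-mode FDSS calcium read (Ex 480/Em 530, 1 s cycles) in 1536-well TRHR cells with fluo-8 dye, after 10-cycle baseline and 23 nL compound addition; TRH at EC20 (10 nM final) added afterwards for the enhancer phase.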
TRHR enhancer-2 – confirmation of human TRH receptor allosteric enhancers. shares compounds with TRHR enhancer-1. TRH receptor cell assay, enhancer confirmation qHTS. activity change, negative = inhibition, % at 46.1 µM. 970 tested, under 10 active;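 also: compound effect scored on response to added TRH at EC20 of 10 nM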
TRHR agonist-2 – human TRH receptor agonism confirmation. shares compounds with TRHR enhancer-1. TRHR-expressing cells, agonist activation read-out. Potency, µM (titrated, usually from 46.1 µM), actives largely listed as activators. actives 8% (n = 970); also: nearly all actives have a fitted effect of over 75% in size
A number is an active result; - = inactive; ? = inconclusive; . = not tested or not shown. Compounds with a hit are over-represented: about 0.81% of the library has one in this group of screens. Unless noted, calls follow the shape of the dose curve; as a rule, active = well fitted curve in the direction sought with a large enough effect; inconclusive = small, poorly fitted or top-dose-only effect, or another doubt; inactive = no such curve, though single readings can be large; an effect the other way counts as inactive or inconclusive.

SMILES | PTAP TSG101 blk | TRPML1 blocker | TRHR enhancer-1 | TRPML1 ag | TRHR agonist-1 | TRHR enhancer-2 | TRHR agonist-2
COc1ccc(Cl)cc1Nc1ncnc2c1c(-c1ccccc1)cn2-c1ccccc1 | . | - | - | - | - | . | .
Cc1ccc(/C=N/NC(=O)c2ccccc2OCc2cccc(Br)c2)o1 | - | - | 58 | - | - | - | -
COC(=O)c1nnn(-c2nonc2N)c1CSc1nc2ccccc2s1 | - | - | - | - | - | . | .
COc1cccc(NC(=O)CNS(=O)(=O)c2ccc(Cl)cc2)c1 | - | - | - | - | - | . | .
C=CCc1cc(F)c(S(=O)(=O)N2CCN(S(=O)(=O)c3ccc4c(c3)OCCO4)CC2)cc1F | . | . | - | . | - | . | .
Cc1cc(/C=C(/C#N)c2nc3ccccc3[nH]2)c(C)n1-c1ccccc1C(=O)O | - | - | - | - | - | . | .
COC(=O)COc1ccc(S(=O)(=O)Nc2cc([N+](=O)[O-])ccc2C)cc1 | - | - | 45 | - | - | - | -
COc1cccc(C2c3[nH]c4ccccc4c3CCN2Cc2cnn(C)c2)c1 (configuration not stated) | - | - | 61 | - | - | - | ?
O=C1CCCN1CCCNc1ncnc2c1cnn2-c1ccc(Cl)cc1 | - | - | 54 | - | - | - | -
COc1cc2nc(Cl)nc(NC3CCN(C)CC3)c2cc1OC | . | . | . | - | . | . | .
CC1(C)CC2CC(C)(CN2S(=O)(=O)c2ccc(C(=O)Nc3ccc(S(=O)(=O)N4CCOCC4)cc3)cc2)C1 (configuration not stated) | - | - | - | - | - | . | .
COc1ccc(CCSc2n[nH]c(C(C)C)n2)cc1 | . | . | . | - | . | . | .
Cc1c(C)c2ccc(OCC(=O)NCCCn3ccnc3)cc2oc1=O | - | - | 43 | - | - | - | -
Cc1ccccc1NS(=O)(=O)c1ccc2c3c(cccc13)C(=O)N2C | - | - | 61 | - | - | - | -
CC(=O)Nc1ccc(/C=C/c2ccccn2)cc1 | . | . | . | - | . | . | .
Nc1[nH]c(=O)nc2nnsc12 | . | . | . | - | . | . | .
CC1CN(c2ccc(NS(=O)(=O)c3ccccc3)cc2C(=O)O)CC(C)O1 (configuration not stated) | - | - | - | - | - | . | .
OCCC1CN(Cc2ccc3nsnc3c2)CCN1CCc1ccccc1 (configuration not stated) | - | - | 45 | - | - | - | -
C=CCC(CC)C(=O)NC(=O)N1CCCc2ccccc21 (configuration not stated) | - | - | 42 | - | - | - | -
N#Cc1cc(C(=O)c2ccccc2O)cn(-c2ccc(Cl)cc2)c1=O | - | - | - | - | - | . | .
O=Cc1ccc(CS)cc1 | . | . | . | - | . | . | .
O=C1CC(c2ccco2)Cc2[nH]c(=O)c(C(=O)Nc3ccccc3)cc21 (configuration not stated) | . | . | . | - | . | . | .
CCN(C(=O)Cn1nc(C(=O)O)c2ccccc2c1=O)C1CCCCC1 | - | - | 44 | - | - | - | -
O=C(COC(=O)c1cnccn1)Nc1c(Cl)cc(Cl)cc1Cl | - | - | 47 | - | - | - | -
COc1cc(/C=C2\SC(=S)N(Nc3ncc(C(F)(F)F)cc3Cl)C2=O)ccc1O | - | - | - | - | 47 | - | ?
SMILES | PTAP TSG101 blk | TRPML1 blocker | TRHR enhancer-1 | TRPML1 ag | TRHR agonist-1 | TRHR enhancer-2 | TRHR agonist-2
Cc1ccnc(NC(=O)CCC(=O)N(Cc2ccco2)C(C(=O)NC(C)C)c2ccc(F)cc2)c1 (configuration not stated) | - | - | 43 | - | - | - | -
CC1(C)C2CCC1(C)C(NC(=O)COC(=O)c1ccc(S(C)(=O)=O)c([N+](=O)[O-])c1)C2 (configuration not stated) | . | . | . | - | . | . | .
Fc1ccc(-n2cc(-c3ccccc3)c3c(NCCc4ccccc4)ncnc32)cc1 | . | - | - | - | - | . | .
COC(=O)CN(c1nc(C)cc(OC)n1)S(=O)(=O)c1ccccc1 | - | - | 68 | - | - | - | -
CC(=O)c1nnn(-c2nc(N3CCCC3)nc(N(c3ccccc3)c3ccccc3)n2)c1C | - | - | 45 | - | - | - | -
N#C/C(=C\c1ccc(N2CCOCC2)o1)C(=O)NCCc1ccccc1 | ? | - | - | ? | 58 | - | 18µM
CCN1C(=O)c2cccc3c(S(=O)(=O)Nc4ccccc4OC)ccc1c23 | - | - | - | - | 56 | - | ?
Cc1cc2c(s1)c1cnn(Cc3cccc(C(F)(F)F)c3F)c(=O)c1n2C | . | . | - | . | - | . | .
COc1nc(N2CCCC2)nc(-n2nnc(C(C)=O)c2C)n1 | - | - | - | - | - | . | .
O=C(Nc1ccc(CN2CCOCC2)cc1)c1ccc(F)cc1 | - | - | 56 | - | - | - | -
C1=Cc2ccccc2/C1=C\c1cc[cH-]c1.[Fe+2].c1cc[cH-]c1 | . | . | . | - | . | . | .
CC(C)C1C(=O)CC(c2ccccc2)NC1c1ccccc1 (configuration not stated) | - | . | - | . | - | . | .
O=C(c1ccc2c(c1)OCO2)C1CCCN(C(=O)c2cnn(Cc3ccccc3)c2)C1 (configuration not stated) | - | - | 41 | - | - | - | -
COc1ccccc1/C=N/OCc1cc(C(C)=O)ccc1OC | - | - | 56 | - | - | - | -
Cc1cnc(/C=C/c2ccc(N(C)C)cc2)cn1 | . | . | . | - | . | . | .
COc1cc2nc(N3CCCN(C)CC3)nc(N3CCN(C)CC3)c2cc1OC | . | . | . | - | . | . | .
O=C(NC1CCCCCC1)C1CCC(CNS(=O)(=O)c2cccc3cccnc23)CC1 (configuration not stated) | . | . | . | - | . | . | .
COc1cccc(-n2c(CN3CCN(Cc4ccccc4)CC3)nc3ccc([N+](=O)[O-])cc3c2=O)c1 | . | . | - | . | - | . | .
CN(C)C(=O)c1ccc(NS(=O)(=O)c2ccc3c(c2)OCCO3)cc1 | . | - | 66 | - | - | - | -
COc1cc(/C=C2\SC(=S)N(NC(=O)c3cccnc3)C2=O)ccc1O | - | - | - | - | - | . | .
CC1C(=O)CC(c2ccccc2)NC1c1ccccc1 (configuration not stated) | - | - | 45 | - | - | - | -
CCn1c2cc(C)sc2c2cnn(Cc3ccccc3F)c(=O)c21 | . | . | - | . | - | . | .
O=C(O)c1c2c(nc3ccccc13)CCCC2 | . | . | . | - | . | . | .
COc1ccc(/C=C/c2ccccn2)cc1 | . | . | . | - | . | . | .
Nc1nonc1/C(=N/O)N1CCN(CCO)CC1 | - | - | 88 | - | - | - | -
O=C(N/N=C/c1cccnc1)c1ccccc1OCc1cccc(Br)c1 | - | - | - | - | - | . | .
Nc1nc2c(nc(N3CCOCC3)n2COCCO)c(=O)[nH]1 | . | . | . | - | . | . | .

Source: PubChem BioAssay
